{"source": "PubChem BioAssay (NCATS)", "note": "Results filed as inconclusive are left out. Where a call stands in place of a potency, no number is given. Values without a mark were called inactive. Activity calls are given as the source filed them. Calls come from the whole dose curve; as a rule, active = well fitted curve in the direction sought with a large enough effect; inconclusive = small, poorly fitted or top-dose-only effect, or another doubt; inactive = no such curve, though single readings can be large; an effect the other way counts as inactive or inconclusive.", "data": [{"test_system": "Zika virus NS2B-NS3 protease", "test": "Primary screen GU AMC qHTS for Zika virus inhibitors (AID 1347154); note: nearly all actives have a fitted effect of over 70% in size", "details": "Zika NS2B-NS3 unlinked protease, AMC fluorogenic substrate; series mostly up to 54.1 µM; activity change, negative = inhibition: at the top concentration", "method_in_brief": "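Unlinked Zika NS2B hydrophilic domain–NS3 protease complex at 25 nM in 10 mM Tris-HCl pH 8.0, 0.01% Tween 20, with an AMC peptide substrate. Fluorescence change (340/450 nm) over 15 min at room temperature, normalized to controls, fitted to 4-parameter Hill.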", "values": [{"compound": "NC(=O)OCC(COC(N)=O)c1ccccc1", "Potency": "inactive"}, {"compound": "COc1cc2c(c(OC)c1OC)-c1ccc(OC)c(=O)cc1[C@@H](NC(C)=O)CC2", "Potency": "inactive"}, {"compound": "CN1CCC(=C2c3ccccc3C=Cc3ccccc32)CC1", "Potency": "inactive"}, {"compound": "Nc1c2c(nc3ccccc13)CCCC2", "Potency": "inactive"}, {"compound": "CC#C[C@]1(O)CC[C@H]2[C@@H]3CCC4=CC(=O)CCC4=C3[C@@H](c3ccc(N(C)C)cc3)C[C@@]21C", "Potency": "inactive"}, {"compound": "CN(C)CCOC(c1ccccc1)c1ccccc1", "Potency": "inactive"}, {"compound": "NS(=O)(=O)c1cc2c(cc1Cl)NCNS2(=O)=O", "Potency": "inactive"}, {"compound": "COc1ccccc1N1CCN(CC(O)COc2cccc3ccccc23)CC1", "note": "(configuration not stated)", "Potency": "inactive"}, {"compound": "Cc1cn([C@H]2C=C[C@@H](CO)O2)c(=O)[nH]c1=O", "Potency": "inactive"}, {"compound": "CCC1(c2ccccc2)C(=O)NCNC1=O", "Potency": "inactive"}, {"compound": "CN1C(C(=O)Nc2ccccn2)=C(O)c2ccccc2S1(=O)=O", "Potency": "inactive"}, {"compound": "CCC1(C)CC(=O)NC1=O", "note": "(configuration not stated)", "Potency": "inactive"}, {"compound": "CC(C)(Oc1ccc(C2CC2(Cl)Cl)cc1)C(=O)O", "note": "(configuration not stated)", "Potency": "inactive"}, {"compound": "COc1ccccc1OCC(O)CN1CCN(CC(=O)Nc2c(C)cccc2C)CC1", "note": "(configuration not stated)", "Potency": "inactive"}, {"compound": "CN1CCN2c3ccccc3Cc3ccccc3C2C1", "note": "(configuration not stated)", "Potency": "inactive"}, {"compound": "Nc1nnc(-c2cccc(Cl)c2Cl)c(N)n1", "Potency": "inactive"}, {"compound": "COc1nc(C)nc(Cl)c1NC1=NCCN1", "Potency": "inactive"}, {"compound": "CN(C)C(=O)C(CCN1CCC(O)(c2ccc(Cl)cc2)CC1)(c1ccccc1)c1ccccc1", "Potency": "inactive"}, {"compound": "CC(C)C(=O)Nc1ccc([N+](=O)[O-])c(C(F)(F)F)c1", "Potency": "inactive"}, {"compound": "OCCN1CCN(CCCN2c3ccccc3Sc3ccc(C(F)(F)F)cc32)CC1", "Potency": "inactive"}, {"compound": "O=c1[nH]cc(F)c(=O)[nH]1", "Potency": "inactive"}, {"compound": "COc1ccc(CCN(C)CCCC(C#N)(c2ccc(OC)c(OC)c2)C(C)C)cc1OC", "note": "(configuration not stated)", "Potency": "inactive"}, {"compound": "Cn1c(=O)c2[nH]cnc2n(C)c1=O", "Potency": "inactive"}, {"compound": "Cc1cc(C(C)(C)C)cc(C)c1CC1=NCCN1", "Potency": "inactive"}, {"compound": "Fc1ccc([C@@H]2CCNC[C@H]2COc2ccc3c(c2)OCO3)cc1", "Potency": "inactive"}, {"compound": "CC12CC3CC(C)(C1)CC(N)(C3)C2", "Potency": "inactive"}]}, {"test_system": "not listed separately", "test": "Confirmatory screen NINDS Rhodamine qHTS for Zika virus inhibitors (AID 1347161); note: nearly all actives have a fitted effect of over 60% in size; note: potency is the fitted concentration of half-maximal effect", "details": "purified enzyme assay, Rhodamine110 substrate fluorescence, 15 min; series mostly up to 114 µM; activity change, negative = inhibition: at the top concentration", "method_in_brief": "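Enzyme (25 nM, linked NS2B-NS3) was preincubated 15 min with compound in 10 mM Tris-HCl pH 8.0, 0.01% Tween 20. Rhodamine110 substrate (1.5 microM) was then added and fluorescence read at start and after 15 min.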", "values": [{"compound": "COc1cc2nc(N3CCN(C(=O)c4ccco4)CC3)nc(N)c2cc1OC", "activity change, negative = inhibition": "7.11% [at 64.7 µM]"}, {"compound": "CCOC(=O)Nc1ccc(NCc2ccc(F)cc2)nc1N", "activity change, negative = inhibition": "14.8%"}, {"compound": "C[C@H]1c2cccc(O)c2C(O)=C2C(=O)[C@]3(O)C(O)=C(C(N)=O)C(=O)[C@@H](N(C)C)[C@@H]3[C@@H](O)[C@@H]21", "Potency": "62.1 µM (active)"}, {"compound": "Cn1ccc2cc3c(cc21)CCN3C(=O)Nc1cccnc1", "Potency": "62.2 µM (active)"}, {"compound": "Cc1ccccc1N1C(=O)c2cc(S(N)(=O)=O)c(Cl)cc2NC1C", "note": "(configuration not stated)", "activity change, negative = inhibition": "-37.3%"}, {"compound": "Cc1cnc(C(=O)NCCc2ccc(S(=O)(=O)NC(=O)NC3CCCCC3)cc2)cn1", "activity change, negative = inhibition": "-35.8%"}]}]}
